# Compound activity (PubChem BioAssay)
# Shown are actives, neighbours in structure and some others; about 2.9% of the full set was active somewhere.
# PAFAH1B2 FP inh: PAFAH1B2 (human) inhibition | P68402 | recombinant PAFAH1B2, FP-rhodamine activity probe, fluorescence polarization | inhibition, % at 3.39 µM | 340,000 tested, 1.2% active | AID 492953;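 active = inhibition above the mean of all tested compounds plus 3 SD, cut at about 24% in these data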;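 note: 0% = enzyme with DMSO and 100% = wells lacking PAFAH1B2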
# Target sequence (P68402 whole entry, looked up): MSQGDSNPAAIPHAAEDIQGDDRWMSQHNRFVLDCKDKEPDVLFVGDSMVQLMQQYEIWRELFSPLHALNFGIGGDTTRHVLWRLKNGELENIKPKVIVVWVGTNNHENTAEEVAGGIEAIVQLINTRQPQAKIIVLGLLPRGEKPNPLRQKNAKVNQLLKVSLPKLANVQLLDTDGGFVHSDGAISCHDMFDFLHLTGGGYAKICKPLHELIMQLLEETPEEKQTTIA
# PAFAH1B3 FP inh: blocks human PAF acetylhydrolase 1B catalytic subunit 3; Q15102; inhibition, % at 3.39 µM; 340,000 tested, 0.28% active; recombinant PAFAH1B3, FP-rhodamine probe, fluorescence polarization;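 active = inhibition above the screen-wide average of all tested compounds plus 3 SD, cut at about 25% in these data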;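 note: 0% = enzyme with DMSO only and 100% = wells lacking PAFAH1B3 protein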
# Target sequence (Q15102 whole entry, looked up): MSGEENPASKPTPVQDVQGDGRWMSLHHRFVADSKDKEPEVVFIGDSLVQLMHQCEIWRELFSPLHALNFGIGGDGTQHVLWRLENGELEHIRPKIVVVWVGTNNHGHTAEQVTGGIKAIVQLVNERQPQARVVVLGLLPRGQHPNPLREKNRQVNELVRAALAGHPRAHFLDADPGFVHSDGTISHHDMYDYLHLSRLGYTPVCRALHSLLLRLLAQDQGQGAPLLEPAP
# rCAG RNA binder: binds r(CAG) RNA repeats; r(CAG) RNA repeat, TO-PRO-1 dye displacement fluorescence; inhibition, % at 3 µM; 370,000 tested, 1.3% active; AID 651821;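 active = inhibition above the plate cutoff, the mean of all test compounds on that plate plus 3 SD, cut at about 35% in these data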;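 note: 0% = DMSO alone and 100% = 100 µM mitoxantrone as full dye displacement; higher means more dye released from RNA so lower well fluorescence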
# PAFAH2 FP inh: inhibitors of human PAFAH2; Q99487; recombinant PAFAH2, FP-rhodamine activity probe, fluorescence polarization; inhibition, % at 3.39 µM; 340,000 tested, 0.99% active; AID 492956;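 active = inhibition above the mean over all tested compounds plus 3 SD, cut at about 30% in these data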;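 note: inhibitors block probe labeling of enzyme so polarization drops; 0% = enzyme with DMSO and 100% = wells lacking PAFAH2 protein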
# EBNA-1 inh: blocks EBNA-1 binding to DNA; EBNA-1 DNA binding, fluorescence polarization; inhibition, % at 14.8 µM; 300,000 tested, 0.34% active; AID 1950; in the data active = inhibition above about 28%
# ZTA DNA inh: counter-screen for EBNA-1 inhibitors: inhibitors of Epstein-Barr virus ZTA | ZTA-DNA binding, fluorescence polarization | inhibition, % at 11 µM | 320,000 tested, 0.15% active; in the data active = inhibition above about 33%
# Active calls of the source: *; x = no result shown.
SMILES,PAFAH1B2 FP inh,PAFAH1B3 FP inh,rCAG RNA binder,PAFAH2 FP inh,EBNA-1 inh,ZTA DNA inh
O=C(CCN1C(=O)/C(=C/c2ccccc2)SC1=S)Nc1ccccn1,6,2,5,0,11,7
CC(=O)Nc1ccc(NC(=O)C(C)OC(=O)C2(c3ccc(F)cc3)CCCC2)cc1 (stereo unspecified),41*,19,-3,-2,0,-6
CCOC(=O)c1ccc(NC(=O)c2cc(S(=O)(=O)N3CCOCC3)cn2C)cc1,-1,-7,2,-4,3,5
CN(C1=C(NC(=O)c2ccccc2)C(=O)c2ccccc2C1=O)C1CCS(=O)(=O)C1 (stereo unspecified),17,51*,3,38*,0,9
CC(C)(C)c1ccc(OCC(=O)NNC(=O)Nc2ccccc2)cc1,39*,6,-1,-4,5,12
Clc1ccc(N2CCN(/N=C/c3cccnc3)CC2)cc1,28*,0,-1,2,6,9
O=C(O)c1cc(S(=O)(=O)NC(Cc2c[nH]c3ccccc23)C(=O)O)ccc1Cl (stereo unspecified),25*,5,14,7,6,8
Cc1cccc(C)c1NC(=S)NCCSc1ccc(Cl)cc1,25*,-5,3,11,10,5
Oc1ccc(/C=N/n2c(COc3ccccc3)n[nH]c2=S)c(O)c1,12,14,0,1,-21,-18
Cc1ccc(S(=O)C(c2ccccc2)c2ccccc2)cc1 (stereo unspecified),9,10,1,-4,x,x
CC(=O)C1=C(O)C(=O)N(c2cc(C(C)(C)C)on2)C1c1ccc(C(C)C)cc1 (stereo unspecified),5,-3,x,16,-15,-5
N#Cc1c(C(F)(F)F)cc(-c2ccc(Cl)cc2)[nH]c1=O,-8,-3,37*,-7,5,22
O=C(O)c1cnn(-c2nc(-c3ccc(Br)cc3)cs2)c1C(F)(F)F,40*,13,28,2,12,11
O=C(COc1coc(CN2CCc3ccccc32)cc1=O)NCCc1ccccc1,28*,5,0,1,-1,18
Nc1ncc(Br)cc1S(=O)(=O)NCCC(=O)NCCc1ccc(Cl)cc1,26*,2,1,2,0,16
COC1=CC(=O)C=C(OC)C1=O,0,8,2,4,x,x
O=C(O)c1cc(Cl)ccc1-c1ccc(/C=C/c2cc(C(F)(F)F)[nH]c(=O)n2)o1,1,-4,-188,8,43*,53*
Cc1ccc(NS(=O)(=O)c2ccc(CCC(=O)N3CCOCC3)cc2)cc1,25*,-7,-4,6,-9,-15
Clc1ccc2nc(-c3cccc(Br)c3)c(Cc3ccccc3)n2c1,x,x,31,x,x,x
CCOc1cccc(=O)c2c(C)n(-c3ccc(C(=O)O)cc3)c(C)c12,3,6,28,8,7,41*
O=c1ccc2ccccc2c2ccccc12,x,x,2,x,x,x
O=C(Nc1ccc(-c2csc(Nc3ccccc3)n2)cc1)c1ccccc1,3,8,15,-1,13,-13
N#Cc1ccccc1NC(=O)C1SC(=Nc2ccccc2)C(C(=O)Nc2ccc(Cl)cc2)=C1N (stereo unspecified),-3,-3,37*,-12,-4,-6
COc1cc(/C=C2\SC(=O)N(Cc3ccc(Cl)cc3)C2=O)cc([N+](=O)[O-])c1O,39*,19,12,49*,x,x
O=C(COc1ccccc1Cl)NC(=S)Nc1cccc(NC(=O)c2ccccc2Cl)c1,-28,-41,-2,-42,9,10
SMILES,PAFAH1B2 FP inh,PAFAH1B3 FP inh,rCAG RNA binder,PAFAH2 FP inh,EBNA-1 inh,ZTA DNA inh
COc1ccc(S(=O)(=O)N2CCN(C(=O)[C@@H]3CCC(=O)N3C3OC(=O)c4ccccc43)CC2)cc1 (stereo partly specified),33*,0,0,5,2,12
Cc1cc(Br)ccc1OCCCN1CCC(C(O)(c2ccccc2)c2ccccc2)CC1,x,x,4,x,x,x
Cc1cc(C(F)(F)F)c(C#N)c(SCC(=O)Nc2nc3cc(Br)ccc3s2)n1,-29,-57,5,-54,-5,4
COc1ccc(OC)c(-c2cc(C(=O)NCc3ccc(Cl)cc3)no2)c1,-4,13,-1,0,30*,21
O=C(COC(=O)/C=C/c1ccccc1)Nc1cccnc1Cl,6,4,-1,28,1,0
O=C(Cc1ccc(Cl)cc1)Nc1cccc(S(=O)(=O)Nc2ccccc2F)c1,47*,10,30,-1,2,12
CCOC(=O)N1CCN(C(=S)NC(=O)c2ccc(F)c(F)c2)CC1,3,9,-1,-2,1,-19
N#Cc1c(NC(=O)Cn2c(=O)oc3ccccc32)oc(-c2ccccc2)c1-c1ccccc1,40*,-8,23,15,-3,4
C#C[C@]1(O)CC[C@H]2[C@@H]3CCc4cc(OC)ccc4[C@H]3CC[C@@]21C,-1,10,2,26,2,-4
Cn1c(=O)c(NCCc2ccccc2)c2c3c(cccc31)C(=O)c1ccccc1-2,147*,165*,-82,168*,5,12
O=C(OCc1cn(Cc2ccccc2)nn1)N1CCOCC1,x,x,1,x,x,x
C[C@H]1CN([C@@H](C)CO)C(=O)c2cccc(NC(=O)Nc3ccc(C(F)(F)F)cc3)c2O[C@@H]1CN(C)C(=O)Nc1ccc(F)cc1,52*,-13,15,-24,x,x
CNC(=O)c1cc(C(=O)c2ccc(Cl)cc2)c(Br)[nH]1,37*,2,-2,-1,2,1
O=[N+]([O-])c1ccc(CN2CCN(c3ccc4ccccc4n3)CC2)cc1,-3,6,-3,-1,2,2
COC(=O)c1ccc2c(c1O)C(=O)c1ccccc1C2=O,-1,12,5,3,3,2
CCN(CC)c1ccc(NC(=O)c2cc3c(C)nn(-c4ccccc4)c3s2)cc1,x,x,15,x,x,x
O=c1oc(-c2ccccc2)nc2c1cnn2-c1ccccc1,3,6,1,80*,7,-1
COC(=O)C[C@H]1CC[C@@H]2[C@H](COC[C@H](O)CN2S(=O)(=O)c2ccccc2OC)O1,x,x,0,x,x,x
O=C1NC(=S)S/C1=C\c1ccc(SCc2ccco2)o1,20,5,x,16,27,92*
O=[N+]([O-])c1ccc(S(=O)(=O)NCCCc2ccccc2)cc1,x,x,-3,x,5,9
CCCCNC(=O)c1onc(CSc2cccc(Cl)c2)c1C(=O)O,12,7,33,15,2,-22
Cc1noc(NS(=O)(=O)c2ccc(NC(=O)CS(=O)(=O)c3ccccc3)cc2)c1C,3,11,15,10,-1,0
CCOC(=O)C1=C(CBr)NC(=O)NC1C (stereo unspecified),4,3,0,-1,8,3
